Laboratory results: PubChem BioAssay AID1851 (National Center for Advancing Translational Sciences (NCATS), 2009)
Values joined by “and” are separate entries in the source; they are usually repeats but may differ in a detail not shown here. Equal entries are not always repeated. The whole screen tested about 16,000 compounds, of which about 5,100 (32%) were called active. Another 25% or so got no clear call; they are omitted. The list shows a part of the results. Values without a mark were called inactive. The call rests on the fitted dose curve; in most records, active means well fitted curve in the direction sought with a large enough effect; inconclusive means small, poorly fitted or top-dose-only effect, or effect the other way; inactive means no such curve, though single readings can be large or run the other way.

molecular target: Cytochrome P450 3A4 (Homo sapiens) (UniProt P08684); experiment: Cytochrome panel assay with activity outcomes; details: recombinant CYP, pro-luciferin dealkylation, luminescence, p450-cyp3a4; series mostly up to 57.1 µM
On the % scale 0 is the no-effect control and ±100 the full control effect.

Cytochrome P450 3A4 (Homo sapiens), sequence (P08684 whole entry, looked up): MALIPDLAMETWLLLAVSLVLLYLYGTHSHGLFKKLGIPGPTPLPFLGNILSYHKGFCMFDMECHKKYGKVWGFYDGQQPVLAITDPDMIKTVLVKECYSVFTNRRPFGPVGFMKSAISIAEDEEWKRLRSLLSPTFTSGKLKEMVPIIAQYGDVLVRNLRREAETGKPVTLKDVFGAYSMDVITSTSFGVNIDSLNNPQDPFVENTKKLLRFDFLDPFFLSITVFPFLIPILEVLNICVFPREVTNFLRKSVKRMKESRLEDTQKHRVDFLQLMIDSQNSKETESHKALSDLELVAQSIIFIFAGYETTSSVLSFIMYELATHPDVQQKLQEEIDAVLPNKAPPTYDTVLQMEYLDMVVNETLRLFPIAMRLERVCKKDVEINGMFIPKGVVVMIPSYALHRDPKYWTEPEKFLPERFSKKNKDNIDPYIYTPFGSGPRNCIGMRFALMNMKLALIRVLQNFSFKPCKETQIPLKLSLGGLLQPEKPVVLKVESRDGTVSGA

Row | SMILES | AC50 | activity, negative = inhibition
1 | O=c1c2c(-c3cccs3)csc2[nH]c(=S)n1-c1ccccc1 | 14.1 µM (active) | –
2 | Cn1c(=O)c2cc(S(=O)(=O)NCCC(=O)NCc3ccccc3Cl)ccc2n(C)c1=O | 14.1 µM (active) | –
3 | Cc1cc(C)nc(SCc2nnc(SCC(N)=O)n2Cc2ccco2)n1 | 15.8 µM (active) | –
4 | CC(=O)N1CCC2(CC1)CCN(c1cccc(-c3ccccc3)c1)CC2 | inactive | –
5 | COc1ccc(-c2ccc(N)[n+](CCCC(=O)O)n2)cc1 | inactive | –
6 | CCOc1nc(NCCc2ccc(OC)c(OC)c2)nc(NC(C)(C)CO)n1 | 11.2 µM (active) | –
7 | Cc1cc2nc3[nH]c4c(Cl)cc(Cl)cc4c3nc2cc1C | – | -18.7% [at 11.4 µM]
8 | COCCn1c(=O)c(-c2ccccc2)nc2cnc(Oc3ccc(OC)cc3)nc21 | 1 µM (active) | –
9 | COc1ccc(-c2nn(-c3ccccc3)cc2/C=N/NC(=O)c2ccc3c(c2)OCO3)cc1 | 5.01 µM (active) | –
10 | Cc1cc(C(F)F)n2nc(C(=O)Nc3cccnc3Cl)nc2n1 | – | 2.46% [at 2.29 µM]
11 | Cc1cc2nc(-c3ccc(SCC(=O)N4CCc5ccccc54)nc3)[nH]c2cc1C | – | -3.98% [at 2.29 µM]
12 | O=[N+]([O-])c1ccc(/C=N/N/C(=N/c2ccccn2)c2ccccn2)cc1 | inactive | –
13 | O=C(CCc1ccccc1)NCc1cccnc1 | 5.01 µM (active) | –
14 | CO/N=C(\C(=O)N[C@@H]1C(=O)N2C(C(=O)[O-])=C(C[N+]3(C)CCCC3)CS[C@@H]12)c1csc(N)n1 | inactive | –
15 | COc1c(O[C@H]2O[C@@H](CO)[C@@H](O)[C@@H](O)[C@@H]2O)cc2c(c1OC)-c1ccc(SC)c(=O)cc1[C@H](NC(C)=O)CC2 | inactive | –
16 | CCOc1ccc(Cc2nc(C)c(CC(=O)N3CCOCC3)c(=O)[nH]2)cc1 | – | 1.75% [at 11.4 µM]
17 | NCCc1nc(-c2nc(C(=O)O)cs2)cs1 | – | -14.8% [at 11.4 µM]
18 | CS(=O)(=O)Nc1ccc(Nc2c3ccccc3nc3ccccc23)cc1 | – | -25.8% [at 11.4 µM]
19 | CCOC(=O)Cn1c(-c2ccccc2)nc2ccccc2c1=O | inactive | –
20 | N#CC(c1ccc(Cl)cc1)c1nc2ccccc2nc1C(F)(F)F (stereo not given) | – | 15.3% [at 2.29 µM]
21 | c1ccc2c(CC3=NCCN3)cccc2c1 | inactive | –
22 | c1ccc(N2CCN(CCCOc3ccc4c(c3)OCO4)CC2)cc1 | 3.16 µM (active) | –
23 | COC(=O)c1sc2ncccc2c1OCc1c(Cl)cccc1Cl | – | -24.4% [at 11.4 µM]
24 | CN(CC(=O)Nc1ccc(F)c(F)c1)S(=O)(=O)c1cccc2nsnc12 | 5.01 µM (active) | –
25 | C/C(CCC(=O)OC[C@@H]1O[C@H](C#Cc2ccccc2)C=C[C@@H]1Oc1ccc(C)cc1)=N/O[C@@H](C)c1cn([C@H](CO)Cc2ccccc2)nn1 | 3.98 µM (active) and 3.16 µM (active) | –
26 | COc1cccc(OCC(=O)NN=C2c3ccccc3-c3ccccc32)c1 | 6.31 µM (active) | –
27 | COC(=O)[C@@]1(Cc2ccccc2)[C@H]2c3cc(C(=O)N4CCCC4)n(Cc4ccsc4Br)c3C[C@H]2CN1C(=O)c1ccccc1 | 3.98 µM (active) | –
28 | CC(=O)Nc1ccnc(-c2cccnc2)n1 | inactive | –

Row | SMILES | AC50 | activity, negative = inhibition
29 | O=C(O)Cc1cccnc1 | – | -12.2% [at 11.4 µM]
30 | Cc1cnc(CNc2ncncc2-c2ccc3c(c2)OCO3)cn1 | 1.58 µM (active) | –
31 | O=c1cnc2cnc(Oc3ccccc3)nc2n1CCc1ccccc1 | inactive | –
32 | CCCC[C@@H]1C[C@H]1C(NC(=O)c1cccs1)c1ccc(Cl)cc1 (stereo not given in full) | 5.01 µM (active) | –
33 | CC(C)Oc1ccc(CNC(=O)CC(c2ccccc2)c2cc(Cl)ccc2O)cc1 (stereo not given) | 10 µM (active) | –
34 | CCCn1nc2cc(C(=O)NCc3ccccc3OC)ccc2c1OCC | – | -3.81% [at 2.29 µM]
35 | NCCCCNCCCN | inactive | –
36 | Cc1cccc(C(=O)NNC(=O)C(=O)NC(C)(C)C)c1 | inactive | –
37 | COc1ccc(CCNC(=O)C2CCN(S(=O)(=O)c3cccc4nsnc34)CC2)cc1OC | 3.98 µM (active) | –
38 | Cc1cc(C)nc(Nc2n[nH]c(-c3cccc4ccccc34)n2)n1 | 14.1 µM (active) | –
39 | O=C(O)c1ccc(NCc2nc3cc4ccccc4cc3[nH]2)cc1 | – | -11.9% [at 11.4 µM]
40 | O=C1Nc2ccc(F)cc2C12Nc1ccccc1-c1nnc(SCc3ccccc3F)nc1O2 (stereo not given) | 15.8 µM (active) | –
41 | COc1ccc2cc3cc(C(=O)Nc4ccc5c(c4)OCO5)oc3nc2c1 | 0.355 µM (active) | –
42 | Cc1c(Br)c([N+](=O)[O-])nn1CC(=O)NCc1cccs1 | – | -4.17% [at 2.29 µM]
43 | C[N+](C)(N)CCC[N+](C)(C)N | – | -4.61% [at 11.4 µM]
44 | FC(F)(F)c1cnc(N2CCC(=NOCc3ccc(Cl)cc3)CC2)c(Cl)c1 | inactive | –
45 | CC1(C)C(=O)C(c2ccccc2)=C2CN3C(=O)N(CCc4ccccc4)C(=O)C3(Cc3ccc(F)cc3)C=C21 (stereo not given) | 3.16 µM (active) | –
46 | Cc1ncc(N=Nc2ccccc2Cl)c(-c2ccccc2)n1 | inactive | –
47 | C/C(=N/OC(=O)c1cccc(Cl)c1)c1nccs1 | inactive | –
48 | O=C(O)[C@@H]1[C@H](C(=O)O)[C@H]2C(=O)C=C[C@H]1N2Cc1ccccc1 | – | -7.47% [at 11.4 µM]
49 | CC1(C)OCC([C@H](O)C2=CCCCC2=O)CO1 | – | -7.04% [at 11.4 µM]
50 | COc1ccc(C(=O)NCCCN2CCOCC2)cc1OC | inactive | –
51 | CCN1C(=O)C(CC(=O)Nc2ccc(OC)cc2)N(Cc2cccnc2)C1=S (stereo not given) | 11.2 µM (active) | –
52 | COc1ccc(-c2nc3cnc(N4CCOCC4)nc3n(C[C@H]3CCCO3)c2=O)cc1 | inactive | –
53 | Clc1ncccc1-c1nc2ccccc2n1Cc1ccccc1 | – | 6.58% [at 2.29 µM]
54 | COc1ccc(-c2cc(C(F)(F)F)nc(NC3CCCC3)n2)cc1OC | 25.1 µM (active) | –
55 | COc1ccc(CCNC(=O)COc2ccc(S(=O)(=O)NC3CCCCC3)cc2Cl)cc1 | 7.08 µM (active) | –
